SMILES strings stand for the structures. The campaign covered roughly 310,000 compounds. About 14,000 (4.5%) showed an effect of 50% or more. Effects have a minus sign here. The sample holds strong results, similar compounds and a random draw of the others, so the mix is not that of the screen.
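Further: peak tail current of the secondary pulse compared with the same well before compound.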

In this assay the target is human ether-à-go-go-related gene (hERG) potassium channel (human, UniProt Q12809). Kind of assay: primary screen, population patch clamp on CHO cells stably expressing hERG; higher = less effect of the substance.
Chain of human ether-à-go-go-related gene (hERG) potassium channel (Q12809 whole entry, looked up): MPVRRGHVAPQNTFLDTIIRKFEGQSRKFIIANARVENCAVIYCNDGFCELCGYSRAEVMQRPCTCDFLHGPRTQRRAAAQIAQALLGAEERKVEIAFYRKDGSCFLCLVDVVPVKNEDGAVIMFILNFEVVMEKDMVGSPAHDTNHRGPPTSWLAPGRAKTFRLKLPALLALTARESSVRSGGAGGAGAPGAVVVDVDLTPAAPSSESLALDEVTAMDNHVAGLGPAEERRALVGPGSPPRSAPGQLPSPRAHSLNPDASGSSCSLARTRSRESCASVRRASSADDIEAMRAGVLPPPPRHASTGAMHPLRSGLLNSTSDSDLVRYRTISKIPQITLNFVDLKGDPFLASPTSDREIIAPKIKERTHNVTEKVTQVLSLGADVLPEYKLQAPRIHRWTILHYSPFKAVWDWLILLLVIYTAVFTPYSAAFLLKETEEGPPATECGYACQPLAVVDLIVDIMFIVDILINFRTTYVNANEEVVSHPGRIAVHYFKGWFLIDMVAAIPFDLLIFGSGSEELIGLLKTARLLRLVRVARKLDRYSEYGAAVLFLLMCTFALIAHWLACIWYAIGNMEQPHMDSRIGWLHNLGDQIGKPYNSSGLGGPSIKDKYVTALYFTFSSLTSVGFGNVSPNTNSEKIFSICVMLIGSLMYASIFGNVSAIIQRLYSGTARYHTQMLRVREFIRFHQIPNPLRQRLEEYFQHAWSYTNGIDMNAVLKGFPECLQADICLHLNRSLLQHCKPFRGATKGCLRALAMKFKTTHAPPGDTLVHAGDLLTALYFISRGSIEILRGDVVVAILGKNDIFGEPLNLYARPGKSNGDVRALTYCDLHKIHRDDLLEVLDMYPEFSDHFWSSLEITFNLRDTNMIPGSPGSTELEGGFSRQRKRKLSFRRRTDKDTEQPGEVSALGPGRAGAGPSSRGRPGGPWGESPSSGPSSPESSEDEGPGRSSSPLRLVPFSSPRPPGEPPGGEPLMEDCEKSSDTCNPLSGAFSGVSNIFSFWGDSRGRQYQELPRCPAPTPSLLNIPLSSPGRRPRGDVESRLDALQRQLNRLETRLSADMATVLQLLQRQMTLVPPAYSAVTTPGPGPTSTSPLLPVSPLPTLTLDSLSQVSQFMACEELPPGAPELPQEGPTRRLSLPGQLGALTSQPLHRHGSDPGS
In the case of `CCOC(=O)c1sc(=S)n(-c2cccc(OC)c2)c1N`, the “hERG current change (%, negative = inhibition) at 10uM” value is given as -7.09%.

Regarding `CCOC(=O)c1ccc(NC(=O)N2C3CCCC2CC(NC(C)=O)C3)cc1` (centres unmarked), the “hERG current change (%, negative = inhibition) at 10uM” value is -11.6%.

As for `COc1ccccc1-c1cc(-c2ccc(O)cc2)nc(N)c1C#N`, the “hERG current change (%, negative = inhibition) at 10uM” value worked out at 13.9%.

`O=C1N(Cc2cccnc2)C[C@@H]2C[C@@H](c3ccccc3C#Cc3ccccc3)N3CCC[C@@]123`: the “hERG current change (%, negative = inhibition) at 10uM” value is given as -69.5%.

Regarding `O=S(=O)(NCC1(N2CCOCC2)CCCCC1)c1ccc(Cl)cc1C(F)(F)F`, the “hERG current change (%, negative = inhibition) at 10uM” value was -0.581%.

Consider `CC(=O)N1CCN(C23CC4CC(CC(C4)C2)C3)CC1`, for which the “hERG current change (%, negative = inhibition) at 10uM” value is reported as 12.3%.

Take `CCCCn1nc(C(=O)N2CCc3ccccc32)c2ccccc2c1=O`: the “hERG current change (%, negative = inhibition) at 10uM” value was -28.4%.

For the compound `CCc1cccc(C)c1NC(=O)CN(C)Cc1ccccc1F.O=C(O)C(=O)O`, the “hERG current change (%, negative = inhibition) at 10uM” value is -23.8%.

For the compound `CCCN=Cc1c(CCC)[nH]n(-c2nc3ccccc3s2)c1=O`, the “hERG current change (%, negative = inhibition) at 10uM” value is -66.9%.

`C/C(=N/NC(=O)c1ccc(Br)o1)C(C)C`: the “hERG current change (%, negative = inhibition) at 10uM” value was -1.43%.

As for `Cc1ccc2cc(CN(CC3CCCO3)C(=O)NC3CCCCC3)c(=O)[nH]c2c1C` (centres unmarked), the “hERG current change (%, negative = inhibition) at 10uM” value was -55.4%.

In the case of `C/C=C/c1ccc(OCC(O)CN(C)Cc2ccc(SC)cc2)c(OC)c1.O=C(O)C(=O)O` (centres unmarked), the “hERG current change (%, negative = inhibition) at 10uM” value is given as -71.2%.

For `Cn1c(=O)n(C)c2cc([N+](=O)[O-])c(N3CCN(C(=O)c4ccccc4Br)CC3)cc21`, the “hERG current change (%, negative = inhibition) at 10uM” value is -70.6%.

For the compound `CCOc1ccc2ccccc2c1/C=N\NC(=O)OC`, the “hERG current change (%, negative = inhibition) at 10uM” value is 12.7%.

Regarding `COc1ccccc1NC(=O)CCCCCN1C(=O)c2cccc([N+](=O)[O-])c2C1=O`, the “hERG current change (%, negative = inhibition) at 10uM” value is recorded as -39.2%.

As to `CC1CCCN(CC(=O)Nc2cc(Cl)ccc2Oc2ccccc2)C1` (centres unmarked), the “hERG current change (%, negative = inhibition) at 10uM” value is given as 14.3%.

As for `CCN1CCN(c2ccc(S(=O)(=O)N3CCCCC3)cc2NC(=O)/C=C/c2ccc(F)cc2)CC1`, the “hERG current change (%, negative = inhibition) at 10uM” value is on record as -48.1%.

Take `Cc1ccc(-c2c[n+](CC(=O)Nc3ccccc3C)c3n2CCC3)cc1.[Cl-]`: the “hERG current change (%, negative = inhibition) at 10uM” value was found to be -5.42%.

For `COc1ccc(CNC(=O)c2ccc(CS(=O)Cc3ccc(Cl)cc3)o2)cc1` (centres unmarked), the “hERG current change (%, negative = inhibition) at 10uM” value is given as -84.6%.

On to `CC(C(=O)N1CCC2(CC1)OCCO2)C1Sc2ccccc2NC1=O` (centres unmarked), for which the “hERG current change (%, negative = inhibition) at 10uM” value was 6.9%.

Consider `CC(C)CC(C(=O)NC(=O)NCc1ccccc1)N1C(=O)c2ccccc2C1=O` (centres unmarked), for which the “hERG current change (%, negative = inhibition) at 10uM” value is 8.22%.

On to `O=C(CSc1ccc(F)cc1)N1CCC(c2nc3ccccc3s2)CC1`, for which the “hERG current change (%, negative = inhibition) at 10uM” value is listed as -67.1%.

Regarding `COc1ccc(S(=O)(=O)Oc2ccc(C(=S)N3CCOCC3)cc2OC)cc1`, the “hERG current change (%, negative = inhibition) at 10uM” value was -0.365%.

On to `CC(=O)Nc1ccc(S(=O)(=O)N2CCC(c3nnc(-c4ccc(C)cc4)o3)CC2)cc1`, for which the “hERG current change (%, negative = inhibition) at 10uM” value was -51.1%.

Turning to `COc1ccccc1CC(=O)N1CCC(CCC(=O)NC2CC2)CC1`, the “hERG current change (%, negative = inhibition) at 10uM” value was 13.8%.

Regarding `CCn1c(SCC(=O)Nc2ccc3c(c2)OCCO3)nnc1-c1ccco1`, the “hERG current change (%, negative = inhibition) at 10uM” value is on record as -25.9%.

For `OCC1(Cc2ccccc2)CCN(Cc2cccc(F)c2F)CC1`, the “hERG current change (%, negative = inhibition) at 10uM” value is recorded as -11.3%.

On to `Cc1ccc(NC(=O)CN2c3cccc4cccc(c34)S2(=O)=O)cc1S(=O)(=O)N1CCOCC1`, for which the “hERG current change (%, negative = inhibition) at 10uM” value was found to be 0.358%.

With `COc1ccc(N2CCN(c3oc(COc4ccc(Cl)cc4)nc3C#N)CC2)cc1`, the “hERG current change (%, negative = inhibition) at 10uM” value is on record as -2.55%.

As to `CCc1ccc2c(COC(=O)C3CSC4(C)CCC(=O)N34)cc(=O)oc2c1` (centres unmarked), the “hERG current change (%, negative = inhibition) at 10uM” value is -61.1%.

On to `O=C(NCCN1CCOCC1)c1csc2c1CCCCC2`, for which the “hERG current change (%, negative = inhibition) at 10uM” value was 5.21%.

Turning to `O=C(CSc1nc2c(c(=O)n1-c1ccc(Cl)cc1)SCC2)NCc1ccco1`, the “hERG current change (%, negative = inhibition) at 10uM” value is -19.4%.

As for `Cc1cnc(CN(C)Cc2c(C(=O)N3CCCCCCC3)nc3ccc(Cl)cn23)[nH]1`, the “hERG current change (%, negative = inhibition) at 10uM” value is -29%.

Consider `COc1ccc(Br)cc1/C=N/NC(=O)CN1CCN(Cc2ccccc2)CC1`, for which the “hERG current change (%, negative = inhibition) at 10uM” value came to -33.1%.

In the case of `CSc1ccc(CN2CCN(C(=O)Cc3ccccc3)CC2)cc1`, the “hERG current change (%, negative = inhibition) at 10uM” value is listed as -12.1%.

For `COc1ccc2nc(N3C(=O)CC(Cc4cc(C)cc(C)c4)C3=O)sc2c1` (centres unmarked), the “hERG current change (%, negative = inhibition) at 10uM” value is reported as 9.23%.

`Cc1ncc(CN2CCN(CCC(C)C)C(CCO)C2)s1` (centres unmarked): the “hERG current change (%, negative = inhibition) at 10uM” value is reported as -20.1%.

For `COC(=O)C(C)Oc1ccc2c(-c3cccc([N+](=O)[O-])c3)cc(=O)oc2c1` (centres unmarked), the “hERG current change (%, negative = inhibition) at 10uM” value came to -25.8%.

`O=C(NCCS(=O)(=O)N1CCN(c2ccccc2)CC1)c1ccccc1F`: the “hERG current change (%, negative = inhibition) at 10uM” value is reported as 6.68%.

Regarding `CN(Cc1cccc(Cl)c1)C(=O)C1CCC(=O)N(C2CC2)C1` (centres unmarked), the “hERG current change (%, negative = inhibition) at 10uM” value amounted to 1.31%.

Turning to `Cn1c(=O)c2c(nc(Sc3ccccc3N)n2C)n(C)c1=O`, the “hERG current change (%, negative = inhibition) at 10uM” value is reported as 11.4%.

Consider `Cc1ccc(-c2ccc(=O)n(Cc3c(F)cccc3Cl)n2)cc1`, for which the “hERG current change (%, negative = inhibition) at 10uM” value stood at 9.18%.

Take `CC(=O)N(Cc1ccc(Br)cc1)c1cccc(C)c1C`: the “hERG current change (%, negative = inhibition) at 10uM” value amounted to 3.64%.

As for `COc1ccc(C(=O)c2ccc([N+](=O)[O-])cc2Cl)cc1`, the “hERG current change (%, negative = inhibition) at 10uM” value is recorded as -16.2%.

These data come from PMC4336329 (PLoS ONE, 2015).
